TDP1 cell noCPT: qHTS for Inhibitors of human tyrosyl-DNA phosphodiesterase 1 (TDP1): qHTS in cells in absence of CPT. AID 686978, 2013. DT40 Tdp1-/- hTDP1 cells, no CPT, ATP luminescence, 48 h. Potency, µM (series often up to 46.2 µM), for the others: at the top dose activity change, negative = growth inhibition, actives largely listed as inhibitors. 420,000 compounds, 15% hits; further: potency means the concentration at half of the fitted maximal effect; nearly all actives have a fitted effect of over 55% in size
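Growth kinetics read by CellTiter-Glo luminescence after ≥48 hr at 37 °C. Cells: DT40 Tdp1-/- stably carrying human TDP1, 400 per well, compound exposure in the absence of CPT (DMSO vehicle).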
IL-1B inflam inh: blocks inflammasome-driven IL-1 beta release | THP-1 LPS/ATP IL-1B secretion, AlphaLISA, 16 h; hits give low values | activity change, % at 57.5 µM | 360,000 compounds, 4.7% hits | AID 743279; in the data active means activity change below about -50%; inconclusive means mostly about -30% to -49%
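THP-1 cells pretreated 1 hr with compounds (up to 57.5 uM final), then stimulated with LPS (250 ng/mL final) plus ATP (1.25 mM final); secreted IL-1B measured by AlphaLISA after 16 hr, decreased signal indicating inhibition.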
HT1080NT lethal: kills 2HG-producing HT-1080-NT fibrosarcoma cells; HT-1080-NT fibrosarcoma viability, CellTiter-Glo ATP luminescence, 48 h; Potency, µM (highest dose often 46.1 µM), inactives show at the top dose activity, negative = less viability, actives largely listed as cytotoxic; 360,000 compounds, 1.6% hits;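 further: NT is the 2HG producing partner of a matched IDH1 knockdown line; potency means the concentration at half of the fitted maximal effect; 0% = DMSO-treated cells and -100% = media-only wells without cells; nearly all actives have a fitted effect of over 55% in size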
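Luminescent CellTiter-Glo readout after 48 hours of compound exposure at 37 degrees C defined viability of HT-1080-NT cells. Activity was normalized to DMSO wells and cell-free media wells; concentration-response curves were fitted and assigned curve classes.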
DT40 TDP1 CPT: growth inhibition of DT40 Tdp1-/-;hTDP1 cells with camptothecin (screen for TDP1 inhibitors) | chicken DT40 Tdp1-/-;hTDP1 cells + 20 nM CPT, ATP luminescence, 48 h | Potency, µM (titrated, usually from 46.2 µM), for the others: at the top dose activity change, negative = growth inhibition, hits mostly inhibitors | 420,000 compounds, 12% hits | AID 686979; further: potency means the concentration at half of the fitted maximal effect; nearly all actives have a fitted effect of over 55% in size
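Chicken DT40 Tdp1-/- cells stably complemented with human TDP1 were seeded at 400 cells/well in medium containing 20 nM camptothecin, exposed to pin-transferred compounds, and grown at 37 °C for at least 48 hr. Viability was read as ATP luminescence.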
uPA generation: cell surface uPA generation inhibition | cell surface uPA generation assay, qHTS | Potency, µM (titrated, usually from 38.3 µM), without a hit: top-dose activity change, negative = inhibition, most hits filed as inhibitors | 330,000 compounds, 0.31% hits | AID 540303; active means well fitted inhibition curve with a large enough effect; inconclusive means small, poorly fitted or top-dose-only effect; inactive means no such curve, though single readings can be large or run the other way; tested in mouse RAW 264.7 cells; further: potency means the concentration at half of the fitted maximal effect; nearly all actives have a fitted effect of over 55% in size
HT1080 IDH1KD tx: toxicity to HT-1080 IDH1 knockdown cells (counter line); AID 686971; 360,000 compounds, 2% hits; Potency, µM (highest dose often 46.1 µM), without a hit: at the top dose activity, negative = toxicity, actives largely listed as cytotoxic; HT-1080 IDH1 knockdown viability, ATP luminescence, 48 h;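 further: potency means the concentration at half of the fitted maximal effect; 0% = DMSO wells and -100% = cell-free medium wells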
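% activity derives from luminescence (CellTiter-Glo), normalised to DMSO and no-cell wells. HT-1080-IDH1KD cells, 750/well, had 48 h compound exposure at 37 °C.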
The depositor's hits bear a star; ? = inconclusive; nt = no result given. Hits are enriched below; roughly 19% of the tested compounds scored in any of these assays. Unless noted, the call rests on the fitted dose curve; in most records, active means well fitted curve in the direction sought with a large enough effect; inconclusive means small, poorly fitted or top-dose-only effect, or another doubt; inactive means no such curve, though single readings can be large; an effect the other way counts as inactive or inconclusive. Unless noted, on the % scale 0 is the no-effect control and ±100 the full control effect.

SMILES | TDP1 cell noCPT | IL-1B inflam inh | HT1080NT lethal | DT40 TDP1 CPT | uPA generation | HT1080 IDH1KD tx
COC(=O)c1ccc(Cn2cc(/C=C\[N+](=O)[O-])c3ccccc32)o1 | ? | -102.4* | ? | ? | -4.8% | ?
COc1ccc(Nc2cc(C(=O)NCCCN3CCN(c4ccc(OC)cc4)CC3)c3ccccc3n2)cc1 | 8.2µM* | nt | nt | 8.2µM* | nt | nt
COC(=O)c1nc(N2CCN(S(=O)(=O)c3ccc(C)cc3)CC2)c2ccccc2n1 | 17.8µM* | nt | 3.2% | ? | nt | 10.9%
Cc1cccc(Cn2c(CN3CCN(Cc4ccccc4)CC3)nc3c2c(=O)[nH]c(=O)n3C)c1 | ? | -6.0 | -13.1% | ? | 2.3% | -6.5%
Cc1ccc(OC(=S)Nc2ccccc2)c(C)c1 | 16.4µM* | -8.2 | -9.3% | ? | -0.9% | -5.2%
O=C(Nc1ccccc1Cl)c1cc(C2CCCCN2C(=O)CCCc2ccccc2)on1 (configuration not stated) | 23.1µM* | 22.7 | 1.7% | 29.1µM* | nt | -0.6%
CC(=O)Nc1cccc(NC(=O)Cc2csc(COc3cccc(C)c3)n2)c1 | 20.6µM* | nt | nt | 14.6µM* | nt | nt
Cc1[nH]n(-c2ncc(-c3ccccc3)s2)c(=O)c1C(c1ccc(Cl)cc1)C(C#N)C#N (configuration not stated) | ? | -63.6* | 6.6% | ? | -0.2% | 7.7%
CC(C)(C)c1ccc(C(=O)Nc2cc(-c3ccccc3)nn2-c2ccccc2)cc1 | ? | nt | nt | -25.1% | nt | nt
COc1cc(C)ccc1OCCSc1nc2ccc(NC(=O)c3cccs3)cc2s1 | 16.4µM* | nt | nt | ? | nt | nt
COCC(=O)N1CCC(n2nccc2NC(=O)CCOc2ccccc2)CC1 | -5.3% | 4.0 | 0.9% | -0.2% | -12.9% | 6.9%
C[C@H](O)[C@@H]1C(=O)N2CCc3ccc(N4CCOCC4)cc3[C@@H]2C[C@@H]1N(C)S(=O)(=O)c1ccccc1 | -13.8% | 9.5 | -1.0% | ? | 9.2% | 10.4%
O=C1NC[C@H](Cc2ccccc2)N(C[C@H]2CCCN2C[C@H](Cc2ccccc2)N2C[C@H](Cc3ccc(O)cc3)N(CCc3ccccc3)C(=O)C2=O)C1=O | ? | -52.4* | -22.9% | ? | -4.4% | ?
CC1CCC(NC(=O)c2ccc(CSc3nc4ccncc4n3Cc3ccc(F)cc3)cc2)CC1 (configuration not stated) | 7.31µM* | nt | nt | ? | nt | nt
COc1ccc(-c2nnc(N(C)C(=O)c3ccco3)s2)cc1OC | -12.9% | -19.8 | 0.0% | -25.6% | -2.0% | 25.6%
CCO[C@@H]1OC(C(=O)N2CCCCCCC2)=C[C@H](c2cn(C(C)=O)c3ccccc23)[C@H]1CCCO | ? | -52.6* | -5.4% | 16.4µM* | 8.6% | -5.5%
O=C(CN1C(=O)c2ccccc2C1=O)Nc1ccccc1 | 5.3% | 33.1 | 14.4% | 2.2% | 4.6% | 2.8%
COc1ccc(/C=C/C(=O)c2cccs2)c(OC)c1 | 2.37µM* | nt | nt | 1.06µM* | nt | nt
CCN(C(=O)CO/N=C/c1ccc(OC)cc1OC)c1c(N)n(Cc2ccccc2)c(=O)[nH]c1=O | 2.0% | -13.5 | 5.7% | -7.0% | 11.9% | 7.7%
COc1ccccc1-c1cc(NCc2cccc(C)c2)ncn1 | 18.4µM* | nt | nt | 13µM* | nt | nt
Cc1cc(NC(=O)CS(=O)(=O)c2cn(Cc3ccccc3Cl)c3ccccc23)no1 | ? | -12.3 | ? | ? | -2.7% | ?
COc1cccc(OCCSc2nc(N)cc(N)n2)c1 | 20.6µM* | -3.9 | -25.7% | ? | -7.4% | ?
CCC(=O)N(Cc1cc2c(C)ccc(C)c2[nH]c1=O)C1CCCCC1 | 16.4µM* | -12.0 | -11.0% | ? | 1.7% | -11.0%
Cc1ccc(-c2cn(-c3ccc(OC(F)F)cc3)c3[n+]2CCCCC3)cc1 | 1.03µM* | -81.3* | ? | 0.651µM* | -8.4% | -25.5%
COc1ccc(S(=O)(=O)NCc2ccc3c(c2)CCN3C(=O)c2ccc(C)cc2)cc1Cl | 16.4µM* | nt | nt | 20.6µM* | nt | nt
SMILES | TDP1 cell noCPT | IL-1B inflam inh | HT1080NT lethal | DT40 TDP1 CPT | uPA generation | HT1080 IDH1KD tx
CC1CCCCN1S(=O)(=O)c1cc2c(=O)nc3ccccn3c2cc1Cl (configuration not stated) | -18.2% | nt | nt | 1.2% | nt | nt
CC(=O)c1ccc(OCCNS(=O)(=O)c2ccc(-n3cnnn3)c(C)c2)cc1 | ? | -0.3 | -0.2% | 13µM* | -4.6% | -1.3%
Cc1ccn2c(=O)cc(COc3ccc(NC(=O)C(C)(C)C)cc3)nc2c1 | ? | nt | nt | -29.1% | nt | nt
CCC(C(=O)O)c1ccccc1 (configuration not stated) | 0.6% | nt | nt | -0.1% | nt | nt
COc1ccc(S(=O)(=O)NC(=O)C2(C)CCN2C(=O)c2cccc(F)c2)cc1 (configuration not stated) | 6.8% | -1.7 | 7.0% | 2.6% | nt | ?
CCN(C(=O)CSc1nc2cc(C(=O)O)ccc2c(=O)n1Cc1ccccc1)c1ccccc1 | -1.7% | 17.4 | 9.1% | -8.8% | 0.8% | 0.1%
Oc1cccc(/C=N\Nc2nncc(-c3ccccc3)n2)c1 | ? | -61.9* | -17.1% | ? | -10.4% | -3.7%
C1=C(CCNc2ncnc3nc[nH]c23)CCCC1 | 14.6µM* | 32.0 | 4.1% | 13µM* | ? | -4.9%
Cc1onc(-c2c(F)cccc2Cl)c1C(=O)Nc1nnc(C(F)(F)F)s1 | 14.6µM* | ? | ? | 11.6µM* | -19.2% | ?
CCOc1ccccc1NC(=O)N1c2ccccc2Sc2ccccc21 | 25.9µM* | nt | nt | ? | nt | nt
CC(NC(=O)c1cccnc1)C(c1cccs1)N1CCN(c2ccccc2F)CC1 (configuration not stated) | ? | -1.2 | -21.7% | 23.1µM* | 0.6% | -2.8%
Cc1ccc(S(=O)(=O)N(CC2CO2)c2cccc([N+](=O)[O-])c2)cc1 (configuration not stated) | 23.1µM* | -14.0 | ? | 11.6µM* | -4.4% | ?
Cc1cc(NC(=O)CN2CCOCC2)n(-c2nc3ccccc3s2)n1 | 20.6µM* | -8.4 | -1.9% | 14.6µM* | 0.0% | -10.5%
O=C1CCCN1CC(O)CS(=O)(=O)c1ccccc1 (configuration not stated) | -4.7% | 14.6 | 4.4% | -11.7% | nt | -3.6%
O=C(O)c1ccccc1C(=O)Nc1c(-c2ccccc2)nc2ccccn12 | 7.9% | 24.3 | ? | 8.1% | -4.6% | 10.0%
CCCCOc1ccc2c(C)cc(=O)oc2c1OCCCC | 25.9µM* | ? | 3.9% | 16.4µM* | 4.2% | 3.5%
Cc1ccc(S(=O)(=O)N2CCN(c3nc(-n4ccnc4)nc4ccccc34)CC2)cc1 | -17.4% | nt | 14.1% | -16.7% | nt | 18.9%
